Measured values as given in PubChem BioAssay (NCATS).
Records with an inconclusive call do not appear. Activity calls are given as the source filed them. Calls come from the whole dose curve; as a rule, active = well fitted inhibition curve with a large enough effect; inconclusive = small, poorly fitted or top-dose-only effect; inactive = flat fitted curve, though single readings scatter.

Assay: qHTS for Inhibitors of Plasmodium falciparum (DD2) proliferation (AID 504314)
Conditions: P. falciparum Dd2 in erythrocytes, SYBR Green growth, 72 h; series mostly up to 6.11 µM; activity, negative = inhibition: at the top concentration
Description: Plasmodium falciparum is a virulent malarial parasite that kills 1-2 million people worldwide each year. Malaria not only inflicts tremendous suffering and morbidity on the human population, but has dramatically influenced the course of civilization with profound sociological and economic implications (Shah, S. 2010). Transmitted by mosquitoes, the sporozoite form of the parasite enters the blood stream to infect hepatocytes, where they become merozoites that infect red blood cells (erythrocytes). Within erythrocytes, merozoites begin a […] cycle of growth and division, after which the parasite is released to infect new red blood cells. Gametocytes, which form within erythrocytes as well, circulate in the bloodstream and are ingested by the mosquito, thereby completing the life cycle (see CDC website). To profile malarial lines for differential chemical responses and to identify inhibitors of malarial growth, an assay that measures P. falciparum growth and replication within erythrocytes was employed. This assay uses a DNA binding fluorescent dye (SYBR Green) to detect parasite DNA following cell lysis. Because mature erythrocytes lack DNA, only Plasmodium-derived DNA is detected. The P. falciparum line cp250, derived from a malarial isolate from Cambodia, (Mu, J., et al. 2010) was added to the panel of lines, Dd2, HB3, 7G8 and GB4 in this study.
Laboratory of Assay Development and Screening Technology [ADST] and NIH Chemical Genomics Center [NCGC]
Boston University, Chemistry Department, Center for Chemical Methodology and Library Development [CMLD-BU]
NIH National Institute of Allergy and Infectious Diseases [NIAID]
ADST Assay Protocol Summary:
The 1536-well SYBR Green viability assay was based on the method of Bennett et al (2004) and described previously in 1536-well format (Yuan J., et al. 2009). For screening 3 ul culture medium was dispensed into 1536 well black clear bottom plates (Aurora Biotechnologies) using a Multidrop Combi (Thermo Fisher Scientific Inc.), 23 nL compounds in DMSO were added by a pin transfer (Cleveland, P.H. and Koutz, P.J, 2005) using a pin tool-based delivery system (Kalypsys), and 5 ul of erythrocytes infected with P. falciparum one of five lines (cp250, Dd2, HB3, 7G8 or GB4, 0.3% parasitemia, 2.5% hematocrit final concentration) were added. The plates were incubated at 37C in a humidified incubator in 5% CO2 for 72 h, and 2 ul lysis buffer (20 mM Tris HCl, 10 mM EDTA, 0.16% saponin, 1.6% triton X, 10X SYBR Green I (supplied as 10,000X final concentration by Invitrogen) was added to each well. The plates were mixed for 25 sec with gentle shaking and incubated overnight at room temperature in the dark. The following morning, fluorescence intensity at 485(14) nm excitation and 535(25) nm emission wavelengths was measured on an EnVision (Perkin Elmer) plate reader. Plate reads were normalized relative to the control inhibitor (0.29 uM artemisinin) and vehicle (DMSO) wells present on each plate and then corrected by an algorithm using vehicle-only control plates at the beginning and end of the compound plate stack.
Shah, S. (2010). The Fever: how malaria has ruled humankind for 500,000 years. New York, Sarah Crichton Books.
CDC web site, http://www.cdc.gov/malaria/about/biology/index.html
Mu, J., Myers, R.A., Jiang, H., Liu, S., Ricklefs, S., Waisberg, M., Chotivanich, K., Wilairatana, P., Krudsood, S., White, N.J., et Plasmodium falciparum genome-wide scans for positive selection, recombination hot spots and resistance to antimalarial drugs Nature Genetics 2010, 42, pp 268-271
Bennett TN, Paguio, M., Gligorijevic, B., Seudieu, C., Kosar, A. D., Davidson, E., and Roepe, P. D. Novel, rapid, and inexpensive cell-based quantification of antimalarial drug efficacy Antimicrobial Agents Chemother. 2004, 48(5): pp 1807-10
Yuan J, Johnson RL, Huang RL, Wichterman J, Jiang HY, Hayton K, Fidock DA, Wellems TE, Inglese J, Austin CP, Su XZ. […]

activity, negative = inhibition, inactive:
CC(CCN1CCc2nc(-c3ccccc3)c(-c3ccccc3)cc2C1)=NOC[C@@H](O)COCc1ccco1 -11.1%
COC(=O)c1c(C(=O)OC)c2c3cc(OC)c(OC)cc3ccn2c1C(=O)OC -0.122%
C=CCN1c2ccccc2[C@]23C[C@@H](C(=O)OC)N(C(=O)Nc4ccccc4F)C2=NC(C(=O)OC)=C(C(=O)OC)[C@H]13 -0.766%
CC#CCN1C(=O)N(C)C(c2ccccc2)C(C(=O)OC)=C1C (stereo not given) -7.03%
CC#CCN1C(=O)NC(c2ccccc2)C(C(=O)OCC)=C1c1ccccc1 (stereo not given) -2.27%
CCN1C(=NCCCCO)N[C@@H](CCc2ccccc2)[C@H](C(=O)OC)[C@H]1C 3.09%
CCCNC(=O)OC[C@H]1O[C@H](CCON=C2[C@H]3CCn4c(=O)n(-c5ccccc5)c(=O)n4[C@@H]3[C@H](O)[C@@H]3O[C@H]23)C=C[C@H]1Oc1ccc(OC)cc1 -2.55%
COCn1c2ccccc2c2nnc(C(=O)O)nc21 4.27%
CC1=C[C@@H](C)OC2(C1)C(=O)N(Cc1ccc(Br)cc1)c1cccc(Br)c12 (stereo not given in full) -9.18%
C[C@H](NC(=O)N1CCc2nc(-c3ccccc3)c3c(c2C1)CO[C@@H](C)C3)c1ccccc1 3.91% [at 1.12 µM]
COc1ccc([C@]23Cc4c(ccc5ccccc45)[C@H](O2)c2c(cc(-c4ccccc4)oc2=O)O3)cc1 -9.68%
COC(=O)[C@@H](NC(=O)O[C@@H]1C(=O)c2cc(Br)ccc2O[C@H]1c1cccc(OC)c1)C(C)C -4.64%
CCOC(=O)CN1C(=O)C2(CC(C)=C[C@@H](C)O2)c2c(Br)cccc21 (stereo not given in full) -8.96%
COC(=O)C[C@H]1c2ccccc2[C@@H]2C(=C[C@@H](C)[C@H]3C(=O)NC(=O)[C@H]32)N1C(=O)OC -2.18%
C=C(C(C)=O)C(O)c1ccc(Cl)cc1 (stereo not given) -2.31%
CCCCC1=CC2=CC(=O)C(C)(OC(=O)CCc3ccccc3)C(=O)C2=CO1 (stereo not given) -6.36%
C[C@H]1CCCC(=O)N[C@@H](c2ccccc2)[C@@H](C)CCCC(=O)N[C@@H]1c1ccccc1 -4.88%
COC[C@H]1O[C@H](c2ccccc2)C=C[C@H]1OCc1cccc(Br)c1 -3.29%
COc1cccc([C@@H]2Oc3ccc(Br)cc3C(=O)[C@@H]2OC(=O)N[C@H]2CCCc3ccccc32)c1 -6.46%
CCN(CC)CCCN=C1NC(c2ccccc2)C(C(=O)OC)=C(C)N1CC (stereo not given) 1.43%
COc1cc2c(cc1OC)[C@@]1(c3ccccc3)CCCC[C@H]1[C@@H]2NC(=O)C(F)(F)F -12.6%
COC(=O)CC=C[C@@H](C)[C@@H](C=NO[C@H](C)c1cn([C@H](CO)Cc2ccccc2)nn1)NS(=O)(=O)c1ccc(C)cc1 -5.62%
CCCCCCCC1=CC2=CC(=O)C(C)(O)C(=O)C2=CN1CCCC (stereo not given) 0.249%
COCCN1C(=O)N(C)C(c2ccccc2)C(C(C)=O)=C1C (stereo not given) -8.9%
COC(=O)C1=C(C)N(CCC(C)O)C(=O)N(C(C)=O)C1c1ccccc1 (stereo not given) -1.22%
C[C@H]1Cc2c(COc3ccccc3)nc3c(c2CO1)CN(S(=O)(=O)c1ccc2c(c1)OCCN2C)CC3 -3.65% [at 1.12 µM]
COC(=O)CCC(=O)OC1(C)C(=O)C=C2C=C(C3CC3)N(Cc3ccco3)C=C2C1=O (stereo not given) 0.997% [at 1.12 µM]
C=CCC(Nc1ccc(OC)cc1)(C(=O)OCC)c1ccccc1 (stereo not given) 0.235%
COC(=O)C1=C(C(=O)OC)[C@@H]2N(C)c3ccccc3[C@@]23C[C@@H](CO)N(C(=O)NC2CCCCC2)C3=N1 -15.9%
CC(C)[C@@H](OCc1ccccc1)[C@H](C)C=NOC[C@@H](C)[C@H](OCc1ccccc1)C(C)C -15.6%
CCCCCCCc1cc2ccccc2c(=O)o1 -5.33%
CCCNC(=O)OC[C@H]1O[C@H](CCON=CC[C@@H]2C=C[C@H](OC(C)=O)[C@@H](COC(C)=O)O2)C=C[C@H]1Oc1ccc(OC)cc1 -3.83%
CC1(C)O[C@@H](C(O)(c2cc(C(F)(F)F)cc(C(F)(F)F)c2)c2cc(C(F)(F)F)cc(C(F)(F)F)c2)[C@H](C(O)(c2cc(C(F)(F)F)cc(C(F)(F)F)c2)c2cc(C(F)(F)F)cc(C(F)(F)F)c2)O1 -1.87%
COC(=O)[C@@H](O)CC[C@@H](C)Cc1c(OC)c(OC)c(C)c(OC)c1OC -6.67%
CC(Nc1oc(-c2ccccc2)nc1-c1ccccc1)c1ccccc1 (stereo not given) -8.26%
COc1ccc(-c2nc(-c3ccccc3)oc2NC2CCCCC2)cc1 -3.19%

Potency, inactive:
COCCN1C(=O)N[C@@H](CCc2ccccc2)[C@@H](C(=O)OC)[C@H]1C
C=C(C)C(O)C=Cc1ccc(Br)cc1 (stereo not given)
COC(=O)C1=C(C(=O)OC)[C@@H]2N(C)c3ccccc3[C@@]23C[C@@H](C(=O)OC)N(C(=O)c2cc(C)oc2C)C3=N1
COC(=O)CC1c2ccccc2C(Cc2ccc(OC)cc2)C(C)N1C(=O)OC (stereo not given)
